Several values for one entry are separate records, joined by “and”; a condition that tells them apart may be missing. Identical values can stand only once. Hit rate of the full screen: of about 6,400 compounds, about 610 (9.5%) were called active. The sample holds actives, similar compounds and a random draw of the others, so the mix is not that of the screen. Rule as the data show it: active = activity change below about -70%; inconclusive = no clear call, values can overlap the other calls; inactive = above that. Some compounds were tested as several samples or in several runs, with calls that do not always agree.
test: T. gondii ME49Luc in HeLa cells, luciferase assay, 72 h, no IFN-y (AID 1259421); settings: stronger effect = lower value, concentration not given here

| Structure (SMILES) | activity change, negative = inhibition |
| --- | --- |
| CCC(c1ccc(O)cc1)C(CC)c1ccc(O)cc1 (stereo not given) | 14.8% (inactive) |
| COc1ncc(-c2ccc3nccc(-c4ccnnc4)c3c2)cc1NS(=O)(=O)c1ccc(F)cc1F | -79.5% (active) |
| C=CC1=C(C(=O)O)N2C(=O)[C@@H](NC(=O)/C(=N/O)c3csc(N)n3)[C@H]2SC1 | 5.5% (inactive) |
| CN1CCN(C2=Cc3ccccc3Oc3ccc(Cl)cc32)CC1 | -2.4% (inactive) and 14.5% (inactive) |
| CCc1cc(C(C)=O)c(O)cc1OCCCCCC(C)(C)c1nn[nH]n1 | 50.8% (inactive) and 31.2% (inactive) |
| C=CCN1CCc2nc(N)sc2CC1 | 0.82% (inactive) |
| Cc1c(CN2CCN(C(=O)[C@H](C)O)CC2)sc2c(N3CCOCC3)nc(-c3cnc(N)nc3)nc12 | -21.6% (inactive) |
| O=C1c2cccc(O)c2C(=O)c2c(O)cccc21 | 3.71% (inactive) and 0.722% (inactive) |
| CCOc1ccn(-c2ccc(F)cc2)c(=O)c1C(=O)Nc1ccc(Oc2ccnc(N)c2Cl)c(F)c1 | 0.966% (inactive) |
| O=C(O)c1ccc2cc(-c3ccc(O)c(C45CC6CC(CC(C6)C4)C5)c3)ccc2c1 | -56% (inactive) |
| Cc1cnc(CNC(=O)c2c(=O)c3ccc(N4CCCN(C)CC4)nc3n3c2sc2ccccc23)cn1 | -82.2% (active) |
| COC(=O)C(CCCN=C(N)N)NC(=O)CCCc1c(-c2ccccc2)[nH]c2c(F)cc(F)cc12 (stereo not given) | 11.7% (inactive) |
| O=C(O)CCc1cc(C(=O)c2ccc(OC3CCCC3)cc2O)ccc1OCc1ccc2c(=O)[nH]oc2c1 | 6.19% (inactive) |
| CCO[C@H]1OC(=O)C[C@@H]1NC(=O)[C@@H]1CCCN1C(=O)[C@@H](NC(=O)c1ccc(N)c(Cl)c1)C(C)(C)C | 3.07% (inactive) |
| CC(C)C[C@H](NC(=O)[C@@H](COC(C)(C)C)NC(=O)[C@H](Cc1ccc(O)cc1)NC(=O)[C@H](CO)NC(=O)[C@H](Cc1c[nH]c2ccccc12)NC(=O)[C@H](Cc1cnc[nH]1)NC(=O)[C@@H]1CCC(=O)N1)C(=O)N[C@@H](CCCN=C(N)N)C(=O)N1CCC[C@H]1C(=O)NNC(N)=O | 8.64% (inactive) |
| Oc1c(Cl)cc(Cl)c(Cl)c1Cc1c(O)c(Cl)cc(Cl)c1Cl | -88.2% (active) and -95.3% (active) |
| CC1(C)CC1C(=O)N/C(=C\CCCCSCC(N)C(=O)O)C(=O)O (stereo not given) | 8.4% (inactive) |
| CCc1cn([C@H]2C[C@H](O)[C@@H](CO)O2)c(=O)[nH]c1=O | 13.9% (inactive) |
| CO/N=C(/C(=O)NC1C(=O)N2C(C(=O)O)=C(CSc3nnnn3C)CSC12)c1csc(N)n1 (stereo not given) | 8.82% (inactive) |
| c1ccc2c(c1)CCCc1cc(NCCN3CCOCC3)nnc1-2 | 12.2% (inactive) |
| C[N+](C)(CCOc1ccccc1)Cc1ccccc1 | 13.6% (inactive) |
| Oc1cc2c(c(Cl)c1O)CCNC[C@@H]2c1ccccc1 | -18.1% (inactive) |
| N#CC(C#N)=C(N)/C(C#N)=C/c1cc(O)c(O)c(O)c1 | 5.32% (inactive) |
| CC(C)(C)c1cc(/C=C(\C#N)C(N)=S)cc(C(C)(C)C)c1O | -82.2% (active) and -86% (active) |
| NS(=O)(=O)OC[C@@H]1C[C@@H](n2ccc3c(N[C@H]4CCc5ccccc54)ncnc32)C[C@@H]1O | -17.2% (inactive) |

| Structure (SMILES) | activity change, negative = inhibition |
| --- | --- |
| C#C[C@]1(O)CC[C@H]2[C@@H]3CCC4=CC(=O)CC[C@@H]4[C@H]3CC[C@@]21CC | -67.7% (inactive) |
| O=C1CN2Cc3c(ccc(Cl)c3Cl)N=C2N1 | -78.8% (active) and -0.538% (inactive) |
| CC(=O)SCCC(=O)N1C(C)CCCC1C(=O)O (stereo not given) | 20.2% (inactive) |
| O=c1cc(-c2ccc(O)cc2)oc2cc(O)ccc12 | 22.2% (inactive) |
| N[C@@H]1CCCCN(c2c(F)cc3c(=O)c(C(=O)O)cn(C4CC4)c3c2Cl)C1 | 4.72% (inactive) |
| COc1cc(O)c(C(=O)c2ccccc2)cc1O | 6.03% (inactive) |
| C[C@@H](N)c1ccc(C(=O)Nc2ccnc3[nH]ccc23)cc1 | -3.01% (inactive) |
| C=C[C@H]1CN2CC[C@H]1C[C@@H]2[C@H](O)c1ccnc2ccc(OC)cc12 | -4.38% (inactive) |
| O=C(Nc1c(-c2cccs2)nc2ccccn12)c1ccc(Cl)cc1 | 6.95% (inactive) |
| CCC(=O)OCC(=O)[C@@]1(OC(=O)CC)[C@@H](C)CC2C3CCC4=CC(=O)C=C[C@]4(C)C3(F)[C@@H](O)C[C@@]21C (stereo not given in full) | -0.442% (inactive) |
| CC(C)C[C@H](NC(=O)[C@@H](NC(=O)c1cccc(-c2ccccc2)n1)[C@@H](C)O)B(O)O | -75.2% (active) and -70.7% (active) |
| Nc1c(S(=O)(=O)O)cc(Nc2cccc3ccccc23)c2c1C(=O)c1ccccc1C2=O | 5.63% (inactive) |
| CC(C)(C)NCC(O)COc1cccc2c1C[C@H](O)[C@H](O)C2 (stereo not given in full) | 4.27% (inactive) |
| N#CCNC(=O)c1ccc(-c2ccnc(Nc3ccc(N4CCOCC4)cc3)n2)cc1 | -88.6% (active) |
| CC(=O)NC(Cc1c[nH]c2ccccc12)C(=O)OCc1cc(C(F)(F)F)cc(C(F)(F)F)c1 (stereo not given) | -1.95% (inactive) |
| CC(C)C[C@H](NC(=O)CNC(=O)c1cc(Cl)ccc1Cl)B1OC(=O)CC(CC(=O)O)(C(=O)O)O1 (stereo not given in full) | -87.8% (active) |
| CN(C)CCOc1ccc(-c2nc(-c3ccc4c(c3)CC/C4=N\O)c(-c3ccncc3)[nH]2)cc1 | -76.7% (active) |
| N#CC(c1ccnc(OCc2ccc(CN3CCOCC3)cc2)n1)c1nc2ccccc2s1 (stereo not given) | -29.2% (inactive) |
| C[C@H]1O[C@H](O[C@H]2[C@H](O)[C@@H](O)[C@@H](O[C@H]3[C@H](O)[C@@H](O)[C@H](O)O[C@@H]3CO)O[C@@H]2CO)[C@H](O)[C@@H](O)[C@@H]1N[C@H]1C=C(CO)[C@@H](O)[C@H](O)[C@H]1O | 8.26% (inactive) |
| CC(C)CC1C(=O)N2CCC[C@H]2C2(O)O[C@](NC(=O)C3C=C4c5cccc6[nH]c(Br)c(c56)C[C@H]4N(C)C3)(C(C)C)C(=O)N12 (stereo not given in full) | -3.42% (inactive) |
| CC(=O)O[C@]1(C(C)=O)CC[C@H]2[C@@H]3C=C(C)C4=CC(=O)CC[C@@H]4[C@H]3CC[C@@]21C | 8.45% (inactive) |
| CC[C@@]1(O)C(=O)OCc2c1cc1n(c2=O)Cc2cc3cc(O)ccc3nc2-1 | -73.3% (active) and -92.8% (active) |
| O=C(O)CC/C=C\CC[C@@H]1[C@@H](N2CCCCC2)[C@@H](O)C[C@@H]1OCc1ccc(-c2ccccc2)cc1 | -4.54% (inactive) |
| CC#CCOC(=O)c1c(C)nc2sc3c(c2c1N)CCC(O)C3 (stereo not given) | 49.7% (inactive) and 66.7% (inactive) |
| CC(C)(C)c1cnc(CSc2cnc(NC(=O)C3CCNCC3)s2)o1 | -71.7% (active) |

| Structure (SMILES) | activity change, negative = inhibition |
| --- | --- |
| CNC(=O)c1cccc2cc(Oc3ccnc4cc(OCC5(N)CC5)c(OC)cc34)ccc12 | -25% (inactive) |
| COc1cc(N2CCC(N3CCN(C)CC3)CC2)ccc1Nc1ncnc(Nc2ccccc2S(=O)(=O)C(C)C)n1 | -35.3% (inactive) |
| COc1ccc(CN2C(=O)C(=O)c3cc(OC(F)(F)F)ccc32)cc1 | -31.8% (inactive) |
| CS(=O)c1ccc(-c2nc(-c3ccc(F)cc3)c(-c3ccncc3)[nH]2)cc1 (stereo not given) | -85.1% (active) and -89.6% (active) |
| N#C/C(=C\c1ccc(O)c(O)c1)C(N)=O | 16.2% (inactive) and 6.7% (inactive) |
| C[C@@H](Oc1ccc2[nH]nc(/C=C/c3cnn(CCO)c3)c2c1)c1c(Cl)cncc1Cl | -81.2% (active) |
| C=CC(C)(C)c1[nH]c2ccccc2c1C1C(=O)C(=O)C(c2c[nH]c3c(CC=C(C)C)cccc23)C(=O)C1=O (stereo not given) | 6.09% (inactive) |
| CCCCCCC(=O)OC1CC(C)(C)NC(C)(C)C1 | 10.7% (inactive) and -2.86% (inactive) |
| C=C1/C(=C\C=C2/CCC[C@]3(C)[C@@H]([C@H](C)/C=C/[C@H](C)C(C)(C)O)CC[C@@H]23)C[C@@H](O)C[C@@H]1O | 13.5% (inactive) |
| CC(CCCCC(=O)Nc1ccc(C(F)(F)F)cc1)NCCc1cnc[nH]1 (stereo not given) | -0.447% (inactive) and -3.16% (inactive) |
| O=c1cc(O)c(Cl)c[nH]1 | 4.32% (inactive) |
| CNc1cc(OC)c(C(=O)N[C@@H]2CCN(Cc3ccccc3)[C@H]2C)cc1Cl | 15.3% (inactive) |
| COC1C(O)C(CO)OC1n1cnc2c(NC3CCCCC3)ncnc21 (stereo not given) | 10.5% (inactive) |
| C=C1C(=O)O[C@@H]2[C@H]3O[C@]3(C)CC/C=C(\C)CC[C@@H]12 | 6.15% (inactive) |
| NCCCCCC(O)(P(=O)(O)O)P(=O)(O)O | 13% (inactive) |
| N#C/C(=C\c1ccc(O)c(O)c1)C(=O)Nc1ccccc1 | 10% (inactive) and 2.22% (inactive) |
| O=C(O)c1ccc(-c2c[nH]c3ncc(-c4ccccc4)cc23)cc1C1CCCC1 | -82.2% (active) |
| CC1(O)CC(c2nc(-c3ccc4ccc(-c5ccccc5)nc4c3)c3c(N)nccn23)C1 (stereo not given) | -27.9% (inactive) |
| C=CC(=O)Nc1ccc2ncnc(Nc3ccc(OCc4cccc(F)c4)c(Cl)c3)c2c1 | -52.5% (inactive) |
| CC(C)c1cc(-c2n[nH]c(=O)n2-c2ccc3c(ccn3C)c2)c(O)cc1O | -82.8% (active) |
| CCN(CC)S(=O)(=O)c1ccc(C(=O)O)cc1 | -0.641% (inactive) and 12.4% (inactive) |
| OCc1cc2c(cn1)[nH]c1ccccc12 | 12.8% (inactive) |
| CCCS(=O)(=O)Nc1ccc(F)c(C(=O)c2c[nH]c3ncc(-c4ccc(Cl)cc4)cc23)c1F | -58.2% (inactive) and -67.7% (inactive) |
| CN(C)CCOc1ccc(/C(=C(/CCCl)c2ccccc2)c2ccccc2)cc1 | -77.6% (active) and -84.8% (active) |
| CNc1cc(OC)c(C(=O)N[C@@H]2CCN(Cc3ccccc3)[C@@H]2C)cc1Cl (racemic) | 26% (inactive) |
